Results on 20 compounds are retold here after PubChem BioAssay.

Each structure is given as a SMILES string. Values without a mark were called inactive. For some of these results: Measured potencies and affinities stand elsewhere. The source made the active and inactive calls. Unless noted, the rule behind the calls is not given here.

Broadly, the inhibition is the change of the read-out against control, counted positive when it falls.

The nature of assay [1]: antimalarial activity against Dd2 strain (AID 2302;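 active = growth inhibition above 50% at the single 2 µM test dose, taken to imply half-maximal potency below 2 µM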;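 note: 0% = DMSO untreated growth and 100% = chloroquine plus artemisinin killed control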). As to conditions: P. falciparum Dd2 in RBCs, LDH growth readout, 72 h; at 2 µM; active compounds read high.
The nature of assay [2]: HepG2 cytotoxicity, primary screen, cytotoxicity control for P. falciparum antimalarial project, cell-based, ATP luminescence (AID 2303;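 active = inhibition above 50%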;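 note: 0% = DMSO wells and 100% = digitonin-killed cells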). Particulars: HepG2 viability, 24-48 h, at 10 µM, active compounds read high.
The target in assay [3] is L-lactate dehydrogenase (Plasmodium falciparum (isolate CDC / Honduras)) (UniProt Q27743). Briefly: PfLDH activity inhibition – cell lysate, 3D7 strain, counter-screen for P. falciparum growth inhibition project (AID 2304).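 Note: 0% = vehicle and 100% = reference inhibitor.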 As to conditions: P. falciparum 3D7 crude extract, LDH APAD/NBT absorbance; at 2 µM; active compounds read high.
Assay [4] is described as follows: inhibition of 3D7 malaria parasite growth – strain 3D7 (AID 2306).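 Note: 0% = DMSO wells and 100% = chloroquine plus artemisinin control wells.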 Particulars: P. falciparum 3D7 erythrocytic growth, LDH absorbance, 72 h; at 2 µM; active compounds read high.
The target in assay [5] is Calcium-dependent protein kinase 1 (Plasmodium falciparum (isolate 3D7)) (UniProt P62344). Put plainly: PfCDPK1 kinase inhibitors, biochemical, TCAMS library (AID 1159585; cut-off not given, nearly all actives have IC50 up to about 0.98 µM;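 note: inhibitors leave more ATP so luminescence rises with inhibition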). Particulars: recombinant PfCDPK1, Kinase-Glo ATP depletion luminescence. On the technique in general: In Kinase-Glo more light means more ATP remaining.
Assay [6] has as its target Plasmodium falciparum protein kinase 6 (PK6, PF3D7_1337100) (UniProt Q8IDW1). Briefly: PfPK6 kinase inhibitors, biochemical, TCAMS library (AID 1159586). Particulars: recombinant PfPK6, Kinase-Glo ATP depletion luminescence.
In assay [7] the target is Protein kinase 7 (PK7), Plasmodium falciparum 3D7 (PF3D7_0213400) (UniProt Q7YTF7). Put plainly: inhibition of Plasmodium PK7 catalytic activity – biochemical, TCAMS antimalarial set, Kinase-Glo luminescence (AID 1159587). Particulars: recombinant PfPK7, Kinase-Glo ATP depletion luminescence.
The target of assay [8] is Calcium-dependent protein kinase 4 (Plasmodium falciparum (isolate 3D7)) (UniProt Q8IBS5). Put plainly: PfCDPK4 kinase inhibitors, biochemical, TCAMS library (AID 1159588; cut-off not given, nearly all actives have IC50 up to about 0.91 µM). As to conditions: recombinant PfCDPK4, Kinase-Glo ATP depletion luminescence.
Chain of Calcium-dependent protein kinase 4 (Plasmodium falciparum (isolate 3D7)) (Q8IBS5 whole entry, looked up): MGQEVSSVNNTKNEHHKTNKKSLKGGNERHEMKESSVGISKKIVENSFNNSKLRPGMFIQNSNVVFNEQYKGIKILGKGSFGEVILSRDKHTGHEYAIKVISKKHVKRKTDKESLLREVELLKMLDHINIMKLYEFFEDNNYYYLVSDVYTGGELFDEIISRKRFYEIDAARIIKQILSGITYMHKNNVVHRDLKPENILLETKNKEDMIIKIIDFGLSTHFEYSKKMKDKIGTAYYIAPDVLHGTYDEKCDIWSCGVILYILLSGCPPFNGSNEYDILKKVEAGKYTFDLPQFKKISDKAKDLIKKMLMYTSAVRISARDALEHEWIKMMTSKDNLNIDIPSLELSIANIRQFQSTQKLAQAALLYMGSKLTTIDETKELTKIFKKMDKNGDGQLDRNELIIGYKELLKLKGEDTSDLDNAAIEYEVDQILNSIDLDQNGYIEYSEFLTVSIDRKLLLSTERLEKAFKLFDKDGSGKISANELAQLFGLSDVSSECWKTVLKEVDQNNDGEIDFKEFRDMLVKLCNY

Chain of Plasmodium falciparum protein kinase 6 (PK6, PF3D7_1337100) (Q8IDW1 1-305): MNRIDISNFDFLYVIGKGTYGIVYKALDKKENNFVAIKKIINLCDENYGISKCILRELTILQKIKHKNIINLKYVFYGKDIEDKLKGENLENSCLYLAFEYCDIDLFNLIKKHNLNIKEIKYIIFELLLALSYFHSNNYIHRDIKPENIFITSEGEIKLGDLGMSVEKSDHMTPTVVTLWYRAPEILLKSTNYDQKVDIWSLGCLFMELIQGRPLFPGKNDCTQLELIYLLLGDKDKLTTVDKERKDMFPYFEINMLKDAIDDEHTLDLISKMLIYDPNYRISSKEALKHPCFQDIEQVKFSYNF
Chain of Protein kinase 7 (PK7), Plasmodium falciparum 3D7 (PF3D7_0213400) (Q7YTF7 1-343): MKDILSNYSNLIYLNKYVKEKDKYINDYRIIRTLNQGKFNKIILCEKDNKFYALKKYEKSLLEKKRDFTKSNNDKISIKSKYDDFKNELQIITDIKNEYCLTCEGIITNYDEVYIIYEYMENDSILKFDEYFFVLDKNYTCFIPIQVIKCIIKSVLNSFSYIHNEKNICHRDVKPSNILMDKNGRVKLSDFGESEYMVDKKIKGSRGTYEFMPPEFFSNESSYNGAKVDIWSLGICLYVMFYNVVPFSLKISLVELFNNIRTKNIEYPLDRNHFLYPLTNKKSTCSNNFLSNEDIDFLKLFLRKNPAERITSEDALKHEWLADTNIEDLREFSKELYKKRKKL
Chain of Calcium-dependent protein kinase 1 (Plasmodium falciparum (isolate 3D7)) (P62344 whole entry, looked up): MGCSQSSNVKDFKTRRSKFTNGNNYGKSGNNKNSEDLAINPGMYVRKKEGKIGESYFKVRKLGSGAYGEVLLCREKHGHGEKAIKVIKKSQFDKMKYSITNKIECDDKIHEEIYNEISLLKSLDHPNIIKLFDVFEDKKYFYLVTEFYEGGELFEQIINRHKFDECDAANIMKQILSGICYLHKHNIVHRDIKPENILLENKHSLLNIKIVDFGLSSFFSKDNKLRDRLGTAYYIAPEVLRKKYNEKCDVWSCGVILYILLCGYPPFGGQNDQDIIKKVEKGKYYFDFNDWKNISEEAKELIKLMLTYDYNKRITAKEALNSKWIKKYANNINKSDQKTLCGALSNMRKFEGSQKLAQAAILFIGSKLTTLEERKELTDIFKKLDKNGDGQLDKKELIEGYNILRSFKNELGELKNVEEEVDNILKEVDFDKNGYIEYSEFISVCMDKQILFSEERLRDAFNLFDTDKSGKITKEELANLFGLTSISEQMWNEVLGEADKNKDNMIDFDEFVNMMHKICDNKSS
Chain of L-lactate dehydrogenase (Plasmodium falciparum (isolate CDC / Honduras)) (Q27743 whole entry, looked up): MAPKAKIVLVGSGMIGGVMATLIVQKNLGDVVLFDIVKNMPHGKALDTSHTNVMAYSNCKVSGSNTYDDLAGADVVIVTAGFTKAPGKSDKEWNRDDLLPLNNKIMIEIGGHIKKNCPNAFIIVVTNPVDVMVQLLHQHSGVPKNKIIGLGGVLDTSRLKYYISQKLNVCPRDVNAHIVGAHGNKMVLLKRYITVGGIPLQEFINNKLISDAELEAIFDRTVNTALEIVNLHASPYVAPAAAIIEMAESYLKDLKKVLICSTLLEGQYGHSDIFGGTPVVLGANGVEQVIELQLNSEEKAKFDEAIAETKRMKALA

For the compound `CC(CNC1CCN(CCn2c(=O)ccc3ccc(F)cc32)CC1)c1ccccc1` (stereo not given), the figures for the growth inhibition in assay [1] and in assay [4] were 4% and 85% (active), respectively. Also, the values for the inhibition in assay [2] and in assay [3] were -12% and -1%, respectively. Further, the outcome in assay [5], in assay [6], in assay [7] and in assay [8] was inactive.
On to `S=C(NCCN1CCOCC1)Nc1ccccc1`, for which the growth inhibition in assay [1] is 1%; in assay [4], 94% (active). Moreover, the inhibition in assay [2] is 3%; in assay [3], 1%. In addition, the outcome in assay [5], in assay [6], in assay [7] and in assay [8] was inactive.
Turning to `N#Cc1ccc2c(c1)CCN(CCC1CCC(NC(=O)c3cc4ccccc4[nH]3)CC1)CC2` (stereo not given), the growth inhibition in assay [1] is 25%; in assay [4] it was 89% (active). Also, the inhibition is 17% in assay [2] and -1% in assay [3]. For the same compound, the outcome in assay [5], in assay [6], in assay [7] and in assay [8] was inactive.
For the compound `CC(Cc1ccc(OCCN2CCN(c3ccccc3)CC2)cc1)NCC(O)c1cccc(Cl)c1F` (stereo not given), the growth inhibition in assay [1] was 56% (active); in assay [4], 92% (active). Also, the values for the inhibition in assay [2] and in assay [3] were 40% and 6%, respectively. The outcome in assay [5], in assay [6], in assay [7] and in assay [8] was inactive.
Regarding `c1cncc(CCNCc2cccc(-c3csc(-c4nc5ccccc5[nH]4)c3)c2)c1`, the growth inhibition in assay [1] is 98% (active); in assay [4], 100% (active). The inhibition in assay [2] is 26%; in assay [3], -1%. The outcome in assay [5], in assay [6], in assay [7] and in assay [8] was inactive.
Take `CC(C)C[C@H](NC(=O)c1cc2ccccc2s1)C(=O)N[C@H]1CCN(Cc2ccc(OCCN3CCNCC3)c3ccccc23)C1`: the growth inhibition was 96% (active) in assay [1] and 101% (active) in assay [4]. Besides, the inhibition was 43% in assay [2] and 3% in assay [3]. The outcome in assay [5], in assay [6], in assay [7] and in assay [8] was inactive.
For `Cc1c(C)n(C2CCCC2)c2ncnc(OC3CCN(CC(=O)NC4CC4)CC3)c12`, the growth inhibition in assay [1] is 92% (active); in assay [4] it was 95% (active). In addition, the inhibition was 13% in assay [2] and -4% in assay [3]. For the same compound, the result in assay [5], in assay [6], in assay [7] and in assay [8] was inactive.
Turning to `Cc1ccc(CCC(C)NCC(O)c2cccc(C(F)(F)F)c2)cc1` (stereo not given), the growth inhibition in assay [1] is 98% (active); in assay [4], 99% (active). Further, the inhibition in assay [2] is -17%; in assay [3], 4%. For the same compound, the outcome in assay [5], in assay [6], in assay [7] and in assay [8] was inactive.
Consider `Cc1ccc(CNC(=O)c2ccc(CN3CCCN(Cc4ccsc4)CC3)cc2)cc1`, for which the results for the growth inhibition in assay [1] and in assay [4] were -1% and 93% (active), respectively. The figures for the inhibition in assay [2] and in assay [3] were 16% and 5%, respectively. Also, the outcome in assay [5], in assay [6], in assay [7] and in assay [8] was inactive.
With `Cc1cccc(CNc2ncc(C)c(NCCC(=O)Nc3ccccc3)n2)c1`, the growth inhibition in assay [1] was 10%; in assay [4], 81% (active). Also, the inhibition was 18% in assay [2] and 5% in assay [3]. Moreover, the outcome in assay [5], in assay [6], in assay [7] and in assay [8] was inactive.
As to `CCC[C@@H]1CCN[C@H]([C@H](O)c2ccnc3ccc(OC)cc23)C1`, the growth inhibition is 69% (active) in assay [1] and 99% (active) in assay [4]. The figures for the inhibition in assay [2] and in assay [3] were -3% and -1%, respectively. Moreover, the outcome in assay [5], in assay [6], in assay [7] and in assay [8] was inactive.
For the compound `CC1CN(c2ccc(NC(=O)c3ccc(F)cc3)cc2)CCN1Cc1cccc(F)c1` (stereo not given), the growth inhibition in assay [1] was 76% (active); in assay [4] it was 81% (active). Further, the inhibition was 11% in assay [2] and 2% in assay [3]. For the same compound, the outcome in assay [5], in assay [6], in assay [7] and in assay [8] was inactive.
As for `Cc1cccc2[nH]c(-c3ccc(-c4ccc(NC(=O)Nc5ccc(Cl)cc5)cc4)s3)nc12`, the growth inhibition in assay [1] is 100% (active); in assay [4], 101% (active). In addition, the inhibition was 78% (active) in assay [2] and 7% in assay [3]. Moreover, the outcome in assay [5], in assay [6], in assay [7] and in assay [8] was inactive.
For `CN(C)CCc1coc2ccc(C(=O)Nc3ccc(-c4ccc(O)cc4)cc3)cc12`, the growth inhibition is 40% in assay [1] and 101% (active) in assay [4]. The results for the inhibition in assay [2] and in assay [3] were 28% and -3%, respectively. In addition, the outcome in assay [5], in assay [6], in assay [7] and in assay [8] was inactive.
In the case of `COc1ccc(NC(=O)N2CCCN(CCCCCNC(=O)/C=C/c3ccc(Cl)cc3)CC2)cc1Cl`, the growth inhibition in assay [1] was 1%; in assay [4], 97% (active). Further, the inhibition in assay [2] was 15%; in assay [3] it was 1%. Also, the result in assay [5], in assay [6], in assay [7] and in assay [8] was inactive.
Regarding `N#Cc1ccc(CN2CCC(Oc3ccc(NC(=O)c4cccs4)cc3Cl)CC2)cc1`, the growth inhibition in assay [1] was 96% (active); in assay [4] it was 95% (active). Besides, the values for the inhibition in assay [2] and in assay [3] were 26% and -1%, respectively. Moreover, the result in assay [5], in assay [6], in assay [7] and in assay [8] was inactive.
On to `CCCCOC(=O)NCCCC[C@H](NC(=O)OC(C)(C)C)C(=O)N[C@H](C(=O)OC(c1ccccc1)c1ccccc1)[C@H]1O[C@@H](n2ccc(=O)[nH]c2=O)[C@@H]2OC(C)(C)O[C@@H]21`, for which the figures for the growth inhibition in assay [1] and in assay [4] were 65% (active) and 87% (active), respectively. The inhibition in assay [2] is 7%; in assay [3], 4%. For the same compound, the result in assay [5], in assay [6], in assay [7] and in assay [8] was inactive.
Regarding `O=C(Nc1ccc(Cl)c(Cl)c1)Nc1ccccc1N1CCNCC1`, the results for the growth inhibition in assay [1] and in assay [4] were 22% and 101% (active), respectively. The inhibition in assay [2] was 17%; in assay [3] it was 1%. Besides, the result in assay [5], in assay [6], in assay [7] and in assay [8] was inactive.
Regarding `CCc1nc(N)nc(N)c1-c1ccc(F)cc1`, the growth inhibition in assay [1] is -3%; in assay [4], 96% (active). In addition, the values for the inhibition in assay [2] and in assay [3] were 52% (active) and -2%, respectively. Further, the result in assay [5], in assay [6], in assay [7] and in assay [8] was inactive.
For the compound `Fc1ccc2nc(-c3cccc(-c4cccc(CN5CCN(c6ccncc6)CC5)c4)c3)[nH]c2c1`, the values for the growth inhibition in assay [1] and in assay [4] were 99% (active) and 102% (active), respectively. The inhibition is 71% (active) in assay [2] and 1% in assay [3]. In addition, the outcome in assay [5], in assay [6], in assay [7] and in assay [8] was inactive.
